CtBP-E1A blk: blocks the CtBP interaction with E1A; 340,000 tested, 0.49% active; activity change, % (no concentration beside the values); AlphaScreen GST-E1A/His-CtBP binding, 1536-well; hits give low values; in the data active means activity change below about -65%; inconclusive means mostly about -30% to -63%
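Steps: dispense buffer (Tris pH 8.0, NaCl 300 mM, TCEP 1 mM, BSA, Tween 20); add 5X protein mix (GST-E1A, His-CtBP, 125 nM each); pin 23 nL compound; 2 h at 37 °C, dark; add 5X beads (50 ug/mL); 1 h; read.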
Six1-Eya2 inh: Six1/Eya2 interaction inhibition. Q15475+O00167. AlphaScreen GST-Six1/His-Eya2 binding, biochemical; hits give low values. activity change, % (concentration not given with the values). 360,000 tested, 0.56% active. AID 651725; in the data active means activity change below about -65%; inconclusive means mostly about -30% to -63%
Target sequence (O00167 whole entry, looked up): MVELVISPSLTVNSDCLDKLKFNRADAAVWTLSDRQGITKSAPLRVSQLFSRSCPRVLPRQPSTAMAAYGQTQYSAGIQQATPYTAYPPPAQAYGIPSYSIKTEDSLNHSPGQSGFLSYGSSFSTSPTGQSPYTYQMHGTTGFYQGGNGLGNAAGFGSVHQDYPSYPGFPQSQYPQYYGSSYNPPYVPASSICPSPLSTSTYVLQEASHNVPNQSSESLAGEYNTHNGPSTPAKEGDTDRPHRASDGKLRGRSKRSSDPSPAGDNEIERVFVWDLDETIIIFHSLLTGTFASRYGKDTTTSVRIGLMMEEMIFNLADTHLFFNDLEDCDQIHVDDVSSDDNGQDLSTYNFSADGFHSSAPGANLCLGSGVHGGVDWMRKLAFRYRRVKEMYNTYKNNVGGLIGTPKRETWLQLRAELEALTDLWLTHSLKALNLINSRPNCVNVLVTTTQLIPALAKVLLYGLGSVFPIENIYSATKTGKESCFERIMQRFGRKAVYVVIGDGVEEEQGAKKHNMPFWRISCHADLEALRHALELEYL
Target sequence (Q15475 whole entry, looked up): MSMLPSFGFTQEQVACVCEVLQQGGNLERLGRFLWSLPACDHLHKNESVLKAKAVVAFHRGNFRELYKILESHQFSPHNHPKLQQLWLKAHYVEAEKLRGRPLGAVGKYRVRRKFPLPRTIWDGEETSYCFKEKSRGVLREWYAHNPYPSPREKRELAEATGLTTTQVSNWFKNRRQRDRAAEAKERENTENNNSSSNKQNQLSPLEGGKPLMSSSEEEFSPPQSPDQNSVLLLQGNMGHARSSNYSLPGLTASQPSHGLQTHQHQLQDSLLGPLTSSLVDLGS
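AlphaScreen with GST-Six1 and His-Eya2 (5X mix: 250 nM and 500 nM), glutathione donor and nickel acceptor beads; buffer 50 mM Tris pH 8.0, 300 mM NaCl, 1 mM TCEP; 1 h at 37 C in the dark.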
MBNL1-CUG inh: MBNL1-poly(CUG) RNA binding inhibition; 280,000 tested, 0.036% active; TR-FRET MBNL1-His/biotin-(CUG)12 binding, 665/545 ratio; Q9NR56; Potency, µM (top dose mostly 57.5 µM), hits mostly inhibitors; active means well fitted inhibition curve with a large enough effect in the signal ratio, with a control signal flat, not every such curve was filed as active; inconclusive means small, poorly fitted or top-dose-only effect, or effect the other way, or a change in a side signal; inactive means no such curve, though single readings can be large or run the other way; the % refers to the signal ratio
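TR-FRET readout: Ex 340 nm, 665/545 nm emission ratio, normalized to buffer-only (basal) and MBNL1-(CUG)12 controls. Complex of MBNL1-His with Biotin-(CUG)12, compounds 92 nM–58 uM, incubated 60 min at room temperature.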
RORgamma inh: ROR gamma (mouse) transcription inhibition. Potency, µM (series often up to 53.6 µM), hits mostly inhibitors. Drosophila S2 Gal4-RORgamma UAS-luciferase reporter, 20 h. 310,000 tested, 5.4% active. AID 2551; further: nearly all actives have a fitted effect of over 60% in size
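A Gal4/UAS one-hybrid system in insect cells: metallothionein-promoter Gal4–ROR gamma fusion plus Photinus luciferase reporter. Copper sulfate 700 uM final, 20 hr ambient incubation, luminescent detection after 10 min with reagent.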
CBFb RUNX1 block: CBF-beta/RUNX1 interaction disruption. AlphaScreen CBFb-His/RUNX1-biotin binding, biochemical. Potency, µM (top dose mostly 59.8 µM), usual class: inhibitors. 230,000 tested, under 10 active
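CBFb-His/RUNX1-biotin, 30 nM each, preincubated 20 min RT; compound 15 min RT; Ni + streptavidin beads 50 ng each, 90 min RT; AlphaScreen read.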
Gal4-VP16 FLuc: Gal4-VP16 reporter inhibition counter-screen | Drosophila S2 Gal4-VP16 UAS-luciferase, luminescence, 20 h | Potency, µM (highest dose often 53.6 µM), usual class: inhibitors | 310,000 tested, 3.5% active;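 further: Gal4-VP16 expression switched on by copper sulfate through the metallothionein promoter; nearly all actives have a fitted effect of over 50% in size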
Numbers stand for hits; [ ] = another dose, or the depositor's remark. Sampled rows, rich in hits. Any-hit rate of the full collection: about 5.5%. Unless noted, the call rests on the fitted dose curve; in most records, active means well fitted curve in the direction sought with a large enough effect; inconclusive means small, poorly fitted or top-dose-only effect, or another doubt; inactive means no such curve, though single readings can be large; an effect the other way counts as inactive or inconclusive.

`CCCCCCn1c(SCC(=O)Nc2cc(C)on2)nc2ccccc2c1=O` gave CtBP-E1A blk inactive, Six1-Eya2 inh inactive, MBNL1-CUG inh inactive, RORgamma inh 4µM, CBFb RUNX1 block inactive and Gal4-VP16 FLuc inactive[0.365 µM].
`CC(=O)OCC(=O)[C@@]1(O)CCC2C3CCC4=CC(=O)CC[C@]4(C)C3C(O)C[C@]21C` (some centres undefined) gave RORgamma inh inactive, CBFb RUNX1 block inactive and Gal4-VP16 FLuc inactive.
S=c1nc(-c2ccccn2)c(-c2ccccn2)n[nH]1 was read as CtBP-E1A blk -89 and Six1-Eya2 inh -83.
COc1ccc(S(=O)(=O)N(CCO)c2ccccc2CN(C)CC=Cc2ccc(Cl)cc2)cc1 was read as RORgamma inh inactive, CBFb RUNX1 block inactive and Gal4-VP16 FLuc 14.1µM.
`CN1CCN(C(c2ccccc2)c2ccccc2)CC1` gave CtBP-E1A blk inactive, Six1-Eya2 inh inactive, RORgamma inh inactive, CBFb RUNX1 block inactive and Gal4-VP16 FLuc inconclusive.
`COc1ccc(NC(=O)CNC(=O)N2CC(=O)Nc3ccccc32)cc1OC` gave Six1-Eya2 inh inactive, MBNL1-CUG inh inactive, RORgamma inh inactive and Gal4-VP16 FLuc inactive.
CC(=O)N1CCc2cc(S(=O)(=O)Nc3ccc(C)cc3)ccc21 was read as CtBP-E1A blk inactive, Six1-Eya2 inh inactive, MBNL1-CUG inh inactive, RORgamma inh inconclusive and Gal4-VP16 FLuc inactive.
For O=C(NNC1=NS(=O)(=O)c2ccccc21)c1ccccc1Cl the results were CtBP-E1A blk inactive, Six1-Eya2 inh inactive, MBNL1-CUG inh inactive, RORgamma inh inactive, CBFb RUNX1 block inactive and Gal4-VP16 FLuc inactive.
`CCN1CNC(=S)N(c2ccccc2C)C1` gave Six1-Eya2 inh inactive, RORgamma inh inactive, CBFb RUNX1 block inactive and Gal4-VP16 FLuc inactive.
Screening CCOC(=O)Cc1csc(N/N=C\c2ccccc2OC)n1 returned Six1-Eya2 inh inactive, MBNL1-CUG inh inactive, RORgamma inh inactive and Gal4-VP16 FLuc inactive.
`CCOC(=O)c1cnc(-n2nc(C)cc2C)nc1NC` gave CtBP-E1A blk inconclusive, Six1-Eya2 inh inactive, MBNL1-CUG inh inactive, RORgamma inh 1.6µM, CBFb RUNX1 block inactive and Gal4-VP16 FLuc 5.6µM.
`CC1(C)Cc2c(sc3ncnc(N)c23)CO1` gave CtBP-E1A blk inactive, Six1-Eya2 inh inactive, MBNL1-CUG inh inactive, RORgamma inh inactive, CBFb RUNX1 block inactive and Gal4-VP16 FLuc inactive.
For COCCSc1nnc(NC(=O)c2ccc3c(c2)OCO3)s1 the results were CtBP-E1A blk inactive, Six1-Eya2 inh inactive, MBNL1-CUG inh inactive, RORgamma inh inconclusive, CBFb RUNX1 block inactive and Gal4-VP16 FLuc inactive.
`O=C(/C=C/c1ccccc1Cl)c1ccccc(=O)c1O` gave CtBP-E1A blk inactive, Six1-Eya2 inh inactive, MBNL1-CUG inh inactive[11.5 µM], RORgamma inh 3.55µM, CBFb RUNX1 block inactive and Gal4-VP16 FLuc 5.62µM.
`Cc1[nH]n(-c2ncc(-c3ccc(Cl)cc3)s2)c(=O)c1C(c1ccc(Cl)cc1)C(C#N)C#N` (centres undefined) gave CtBP-E1A blk inactive, Six1-Eya2 inh inactive, MBNL1-CUG inh inactive, RORgamma inh 14µM, CBFb RUNX1 block inconclusive and Gal4-VP16 FLuc inconclusive.
`O=C(Nc1cccc(-c2nn[nH]n2)c1)c1ccc(Br)s1` gave CtBP-E1A blk -69, Six1-Eya2 inh inconclusive, MBNL1-CUG inh inactive, RORgamma inh inactive and Gal4-VP16 FLuc inactive.
For O=C(CN1C(=O)NC2(CCCc3ccccc32)C1=O)c1ccc(Br)cc1 (centres undefined) the results were CtBP-E1A blk inactive and Six1-Eya2 inh inactive.
For Cc1ccc(S(=O)(=O)/N=C2\C=C(Nc3ccc(O)cc3)C(=O)c3ccccc32)cc1 the results were CtBP-E1A blk -69.2 and Six1-Eya2 inh -77.5.
For COC(=O)c1ccc(NC(=S)NCCc2cccc(C)c2)cc1 the results were CtBP-E1A blk inactive, Six1-Eya2 inh inactive, MBNL1-CUG inh inactive, RORgamma inh 1.3µM, CBFb RUNX1 block inactive and Gal4-VP16 FLuc 1.3µM.
`O=C(/C=C/c1ccccc1Cl)c1cccnc1` gave CtBP-E1A blk inactive, Six1-Eya2 inh inactive, MBNL1-CUG inh inactive, RORgamma inh inconclusive, CBFb RUNX1 block inactive and Gal4-VP16 FLuc inconclusive.
`COc1ccc(NC(=O)c2nc[nH]c2C(=O)N[C@H](C)c2ccccc2)cc1` gave Six1-Eya2 inh inactive, MBNL1-CUG inh inactive, RORgamma inh 6.3µM, CBFb RUNX1 block inactive and Gal4-VP16 FLuc 7.9µM.
CC(C)C[C@H](NC(=O)c1nc[nH]c1C(=O)NCC(=O)OC(C)(C)C)C(=O)OCc1ccccc1 was read as CtBP-E1A blk inactive, Six1-Eya2 inh inactive, MBNL1-CUG inh inactive, RORgamma inh 3.98µM, CBFb RUNX1 block inactive and Gal4-VP16 FLuc 17.8µM.
For O=C(COc1ccc(/C=N/NC(=O)c2cc3ccccc3o2)cc1Br)Nc1ccccc1 the results were CtBP-E1A blk inactive, Six1-Eya2 inh inactive, MBNL1-CUG inh inactive, RORgamma inh 3.2µM, CBFb RUNX1 block inactive and Gal4-VP16 FLuc 2.2µM.
Screening CC(=O)c1ccc(NC(=S)Nc2ccc(Br)c(Cl)c2)cc1 returned CtBP-E1A blk inactive, Six1-Eya2 inh inactive, MBNL1-CUG inh inactive, RORgamma inh inactive, CBFb RUNX1 block inactive and Gal4-VP16 FLuc inactive.
For CC(C)Nc1nc(Oc2cccc(Cl)c2Cl)cc(C(F)(F)F)n1 the results were CtBP-E1A blk inactive, Six1-Eya2 inh inactive, MBNL1-CUG inh inactive, RORgamma inh inconclusive, CBFb RUNX1 block inactive and Gal4-VP16 FLuc inconclusive.
Screening OC[C@@H](O)C(O)[C@H](O)[C@H](O)CO (some centres undefined) returned RORgamma inh inactive, CBFb RUNX1 block inactive and Gal4-VP16 FLuc inactive.
Cc1cccc(-n2ncc3c2CCCC3NC(=O)c2ccncc2)c1C (centres undefined) was read as CtBP-E1A blk inactive and Six1-Eya2 inh inactive.
`NC(=O)OC[C@H](O)COc1ccc(Cl)cc1` gave RORgamma inh inactive[2.98 µM], CBFb RUNX1 block inactive and Gal4-VP16 FLuc inactive.
For CCc1c(C)nc2cc(-c3ccc(OC)c(OC)c3)nn2c1NCC1CC1 the results were CtBP-E1A blk inactive, Six1-Eya2 inh inactive, MBNL1-CUG inh inactive, RORgamma inh 11µM, CBFb RUNX1 block inactive and Gal4-VP16 FLuc 4.5µM.
`CCOc1ccc2nc(SC3CC(=O)N(c4ccc(OC)cc4OC)C3=O)sc2c1` (centres undefined) gave CtBP-E1A blk inactive, Six1-Eya2 inh inactive, MBNL1-CUG inh inactive, RORgamma inh 7.1µM, CBFb RUNX1 block inactive and Gal4-VP16 FLuc inconclusive.
Screening O=C1C=CC(n2cc(F)c(=O)[nH]c2=O)O1 (centres undefined) returned CtBP-E1A blk inactive and Six1-Eya2 inh inactive.
